Values joined by “and” are separate entries in the source; they are usually repeats but may differ in a detail not shown here. Equal values may be shown once. The panel holds about 83,000 compounds, 20% with a hit somewhere; the sample as a whole holds those more often.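 Each cell line was grown in a 96-well plate and treated with one concentration of compound for 48 hours. Values below 10 were considered active.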 Unmarked numbers belong to inactive results. Active and inactive are the calls of the source.

The results in this text go back to PubChem BioAssay (NCI).

Test systems include RPMI-8226 leukemia; OVCAR-8 ovarian; OVCAR-5 ovarian; OVCAR-4 ovarian; SK-OV-3 ovarian; IGROV1 ovarian; HS 578T breast; NCI/ADR-RES ovarian.
What all share (experiment): NCI-60 one-dose screen, 48 h (100 = growth as untreated, 0 = no growth, -100 = all killed)
The test system of a further test is SR leukemia. The settings on record: 10 µM unless noted.
The test system of a further test is OVCAR-3 ovarian. Conditions: 10 µM unless noted.

Take `CCOC(=O)c1c(C)[nH]c(CO)c1C`: the growth with SR leukemia is 101%; in the test with RPMI-8226 leukemia (10 µM unless noted), 97.8%; in the test on OVCAR-8 ovarian (10 µM unless noted), 101%; in the test on OVCAR-5 ovarian (10 µM unless noted) it was 104%; in the test with OVCAR-4 ovarian (10 µM unless noted) it was 105%; with SK-OV-3 ovarian (10 µM unless noted), 102%. Moreover, the growth is 98% with IGROV1 ovarian (10 µM unless noted), 103% with OVCAR-3 ovarian, 109% in the test on HS 578T breast (10 µM unless noted) and 105% in the test with NCI/ADR-RES ovarian (10 µM unless noted).

Take `COc1cc(/C=C/C(C)=O)ccc1O`: the growth in the test with SR leukemia is 93.2% and 89.3%; with RPMI-8226 leukemia (10 µM unless noted), 116%; in the test on OVCAR-8 ovarian (10 µM unless noted), 104% and 105%; in the test on OVCAR-5 ovarian (10 µM unless noted), 92.3% and 102%; in the test with OVCAR-4 ovarian (10 µM unless noted), 108% and 103%; with SK-OV-3 ovarian (10 µM unless noted), 94% and 112%. The growth in the test on IGROV1 ovarian (10 µM unless noted) was 101% and 119%; in the test with OVCAR-3 ovarian it was 100% and 106%; in the test on HS 578T breast (10 µM unless noted), 113%; in the test with NCI/ADR-RES ovarian (10 µM unless noted) it was 107% and 100%.

As to `CCC(CCCN(CC)CCc1ccccc1)OC(=O)c1cc(OC)c(OC)c(OC)c1` (stereo unspecified), the growth was 78.7% in the test on SR leukemia; 85% in the test on RPMI-8226 leukemia (10 µM unless noted); 92.2% in the test on OVCAR-8 ovarian (10 µM unless noted); 84.8% in the test on OVCAR-5 ovarian (10 µM unless noted); 82.6% with OVCAR-4 ovarian (10 µM unless noted); 83.5% in the test on SK-OV-3 ovarian (10 µM unless noted). The growth is 78.1% in the test on IGROV1 ovarian (10 µM unless noted), 92.2% with OVCAR-3 ovarian, 81.3% with HS 578T breast (10 µM unless noted) and 83.3% in the test on NCI/ADR-RES ovarian (10 µM unless noted).

On to `COc1ccc(-c2cscc2N)cc1`, for which the growth in the test on SR leukemia was 59.1% [100 µM]; with RPMI-8226 leukemia (10 µM), 88.7%; in the test with RPMI-8226 leukemia (100 µM) it was 23.7%; in the test on OVCAR-8 ovarian (10 µM), 77.6%; in the test with OVCAR-8 ovarian (100 µM) it was 48.9%; in the test with OVCAR-4 ovarian (10 µM), 103%. Moreover, the growth in the test with OVCAR-4 ovarian (100 µM) is 45.3%; with SK-OV-3 ovarian (10 µM unless noted), 80.2% [100 µM]; in the test with IGROV1 ovarian (10 µM) it was 91.1%; in the test with IGROV1 ovarian (100 µM), 58%; in the test on HS 578T breast (10 µM), 106%; in the test on HS 578T breast (100 µM), 88.2%. The growth in the test with NCI/ADR-RES ovarian (10 µM) was 77.8%; in the test on NCI/ADR-RES ovarian (100 µM) it was 78.1%.

For `S=C(NCCNC(=S)[S][Sn]([c]1ccccc1)([c]1ccccc1)[c]1ccccc1)[S][Sn]([c]1ccccc1)([c]1ccccc1)[c]1ccccc1`, the growth was 0.639% (active) in the test with SR leukemia; -24% (active) with RPMI-8226 leukemia (10 µM unless noted); -99.2% (active) with OVCAR-8 ovarian (10 µM unless noted); -93.6% (active) in the test with OVCAR-5 ovarian (10 µM unless noted); -100% (active) in the test on OVCAR-4 ovarian (10 µM unless noted); -100% (active) with SK-OV-3 ovarian (10 µM unless noted). In addition, the growth in the test on IGROV1 ovarian (10 µM unless noted) was -84.8% (active); in the test on OVCAR-3 ovarian, -98.5% (active); in the test on HS 578T breast (10 µM unless noted), -14.5% (active); with NCI/ADR-RES ovarian (10 µM unless noted), -64.5% (active).

Regarding `CNc1ccc2c(c1)c1ccccc1n2C`, the growth with SR leukemia is 93.9%; in the test on RPMI-8226 leukemia (10 µM unless noted) it was 110%; with OVCAR-8 ovarian (10 µM unless noted), 100%; in the test with OVCAR-5 ovarian (10 µM unless noted), 112%; with OVCAR-4 ovarian (10 µM unless noted) it was 108%; with SK-OV-3 ovarian (10 µM unless noted), 106%. The growth is 109% in the test with IGROV1 ovarian (10 µM unless noted), 102% with OVCAR-3 ovarian, 118% in the test with HS 578T breast (10 µM unless noted) and 102% with NCI/ADR-RES ovarian (10 µM unless noted).

As for `O=C1c2ccccc2C(=O)N1c1ccccc1`, the growth in the test on SR leukemia was 85.7%; in the test with RPMI-8226 leukemia (10 µM unless noted), 119%; in the test on OVCAR-8 ovarian (10 µM unless noted), 98.6%; with OVCAR-5 ovarian (10 µM unless noted), 107%; in the test with OVCAR-4 ovarian (10 µM unless noted) it was 105%; in the test with SK-OV-3 ovarian (10 µM unless noted), 99.1%. The growth in the test with IGROV1 ovarian (10 µM unless noted) is 105%; in the test on OVCAR-3 ovarian it was 108%; with HS 578T breast (10 µM unless noted) it was 119%; in the test on NCI/ADR-RES ovarian (10 µM unless noted), 105%.

Take `O[C@H]1[C@H]2c3cc4c(cc3CN3CCC(=C[C@@H]1O)[C@H]23)OCO4`: the growth in the test on SR leukemia is 32.7%; in the test on RPMI-8226 leukemia (10 µM unless noted) it was 23.1%; with OVCAR-8 ovarian (10 µM unless noted), 26.7%; in the test on OVCAR-5 ovarian (10 µM unless noted), 34.5%; in the test on OVCAR-4 ovarian (10 µM unless noted), 16.5%; in the test with SK-OV-3 ovarian (10 µM unless noted) it was 22%. The growth is 40.8% with IGROV1 ovarian (10 µM unless noted), 34.5% with OVCAR-3 ovarian, 42.7% with HS 578T breast (10 µM unless noted) and 19.1% in the test on NCI/ADR-RES ovarian (10 µM unless noted).

Consider `O=C(Nc1cccc(Br)c1)Oc1cccc2cccnc12`, for which the growth with SR leukemia was 10.5% [100 µM]; in the test on RPMI-8226 leukemia (10 µM) it was 99.2%; with RPMI-8226 leukemia (100 µM), 1.75% (active); in the test on OVCAR-8 ovarian (10 µM), 102%; in the test on OVCAR-8 ovarian (100 µM) it was 11%; with OVCAR-5 ovarian (10 µM), 108%. In addition, the growth in the test with OVCAR-5 ovarian (100 µM) was 9.37% (active); in the test with OVCAR-4 ovarian (10 µM), 80.7%; in the test on OVCAR-4 ovarian (100 µM), -4.65% (active); in the test on SK-OV-3 ovarian (10 µM) it was 110%; in the test with SK-OV-3 ovarian (100 µM), 102%; with IGROV1 ovarian (10 µM) it was 106%. The growth in the test on IGROV1 ovarian (100 µM) is 6.09% (active); with HS 578T breast (10 µM), 110%; in the test with HS 578T breast (100 µM), 79.3%; in the test on NCI/ADR-RES ovarian (10 µM) it was 103%; in the test on NCI/ADR-RES ovarian (100 µM) it was 4.89% (active).

`Cc1ccc(NS(=O)(=O)c2ccc(C)cc2)cc1`: the growth in the test on SR leukemia is 91.7% and 97.8%; with RPMI-8226 leukemia (10 µM unless noted), 83.1% and 95.2%; in the test on OVCAR-8 ovarian (10 µM unless noted) it was 97.5% and 92.7%; in the test on OVCAR-5 ovarian (10 µM unless noted) it was 111% and 105%; in the test on OVCAR-4 ovarian (10 µM unless noted), 93.7% and 106%; with SK-OV-3 ovarian (10 µM unless noted) it was 109% and 101%. In addition, the growth was 111% and 107% with IGROV1 ovarian (10 µM unless noted); 105% and 98.9% with OVCAR-3 ovarian; 98.9% and 111% in the test on HS 578T breast (10 µM unless noted); 104% and 99.7% in the test with NCI/ADR-RES ovarian (10 µM unless noted).

`O=C(Nc1ccccc1)c1cc(Cl)ccc1O`: the growth in the test on SR leukemia was 48.7%; with RPMI-8226 leukemia (10 µM unless noted), 19.9%; with OVCAR-8 ovarian (10 µM unless noted), 44.9%; with OVCAR-5 ovarian (10 µM unless noted), 94.1%; in the test on OVCAR-4 ovarian (10 µM unless noted), 41.3%; in the test with SK-OV-3 ovarian (10 µM unless noted), 73.6%. For the same compound, the growth with IGROV1 ovarian (10 µM unless noted) is 58.9%; in the test with OVCAR-3 ovarian, 37.4%; in the test on HS 578T breast (10 µM unless noted) it was 29%; in the test with NCI/ADR-RES ovarian (10 µM unless noted) it was 74.6%.
